Each structure is given as a SMILES string. Several values for one entry are separate records, joined by “and”; a condition that tells them apart may be missing. Equal values may be shown once. Screen size: about 320,000 compounds; about 2,200 (0.69%) were called active.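 How the source made its calls: active means inhibition above the mean of all tested compounds plus 3 SD, cutoff set per campaign (cut at about 30% in these data); inactive means the rest.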 Many of the other results were omitted from the sample, so actives are more common in it than they were. More than one record can exist for a structure, and the calls need not agree.

This is an account of results in PubChem BioAssay AID2129 (The Scripps Research Institute Molecular Screening Center, 2009).

Sequence of Bcl-2-like protein 1 (Homo sapiens) (Q07817 whole entry, looked up): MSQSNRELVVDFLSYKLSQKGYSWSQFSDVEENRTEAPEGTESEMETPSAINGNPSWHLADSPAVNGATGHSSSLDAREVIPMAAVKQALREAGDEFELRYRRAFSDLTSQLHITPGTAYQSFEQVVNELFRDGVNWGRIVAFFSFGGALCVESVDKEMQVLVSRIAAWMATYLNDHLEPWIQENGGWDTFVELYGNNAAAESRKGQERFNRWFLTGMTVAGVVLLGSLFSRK

The test addresses Bcl-2-like protein 1 (Homo sapiens) (UniProt Q07817). In words: Bcl-xL/Bim BH3 interaction blockers – biochemical, fluorescence polarization, HTS, primary screen (AID 2129).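 Further: 0% = DMSO wells and 100% = unlabeled Bim-BH3 peptide competitor; inhibitors lower millipolarization by displacing the labeled peptide.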 To be noted: GST-Bcl-xL / FITC-Bim BH3 peptide fluorescence polarization; at 10.9 µM; stronger effect = higher value. A general note: In fluorescence polarisation assays a small probe gives low polarisation when free and higher when bound to something large.
With `COc1ccc(C#Cc2c(-c3ccc(OC)cc3)oc3ccc(-c4ccc5c(c4)OCO5)cc23)cc1`, the inhibition (as a rule, the relative decrease from the control value, in per cent) is -0.02% (inactive).

On to `C/C(CC(=O)NC(C)c1ccccc1)=N\NC(N)=S` (centres undefined), for which the inhibition is 4.39% (inactive).

As to `O=C(C1CC(=O)N(C2CCCCC2)C1)N1CCN(c2ccccc2)CC1` (centres undefined), the inhibition is 3.83% (inactive).

Regarding `COc1cccc(-c2nc(CS(=O)CC(=O)NCc3ccc(F)cc3)c(C)o2)c1` (centres undefined), the inhibition is 7.05% (inactive).

For `O=S(=O)(c1ccc(SCc2ccccc2)nc1)N1CCCCCC1`, the inhibition is 5.07% (inactive).

For `Cc1cccn2c(=O)c3cc(C(=O)NCCN4CCOCC4)c(=N)n(Cc4cccnc4)c3nc12`, the inhibition was 48.6% (active).

`Cc1c(CN2CCCCC2)c(O)n(CCO)c(=O)c1C#N`: the inhibition was 21.4% (inactive).

Turning to `COc1ccc(-c2nc(CS(=O)CC(=O)NCc3ccccc3)c(C)o2)cc1OC` (centres undefined), the inhibition is 4.97% (inactive).

`Cc1cc(F)ccc1N1CCC(N2CCN(C)C(CCO)C2)CC1` (centres undefined): the inhibition is 8.78% (inactive).

As to `CC1(OC(=O)C2CCCC2)C(=O)C=C2C=C(c3ccc(C#N)cc3)OC=C2C1=O` (centres undefined), the inhibition was 10.6% (inactive).

As to `Cc1cc(N2CCN(S(=O)(=O)c3ccc(C)c(C)c3)CC2)c2ccccc2n1`, the inhibition was 1.43% (inactive).

As to `Cn1c2c(c(=O)n(C)c1=O)C1c3ccccc3OCC1C(C)(C)O2` (centres undefined), the inhibition was 3.9% (inactive).

On to `CC1(C)C=C2[C@H]3CC[C@@H]4[C@@]5(C)CCC(=O)C(C)(C)[C@@H]5CC[C@@]4(C)[C@]3(C)CC[C@@]2(C(=O)O)CC1`, for which the inhibition is 5.29% (inactive).

With `CC(=O)C[C@@H](O)CC(=O)[C@H]1OC(=O)CCCCCCc2ccccc21`, the inhibition was 0.52% (inactive).

For `COc1ccc(CNC(=O)c2c[nH]c3c(OC)cc(OC)cc3c2=O)cc1`, the inhibition was 1.75% (inactive).

In the case of `Cc1cc(-c2csc(N)n2)c(C)n1Cc1ccccc1`, the inhibition was 11.3% (inactive).

Take `COCCOC(=O)c1sc(=S)n(CCOC)c1N`: the inhibition is 90.3% (active).

With `Cc1cc2ccccc2n1CCC(=O)O`, the inhibition is 52.5% (active).

On to `CCOc1ccc(-n2c(SCC(=O)NC3CCS(=O)(=O)C3)nnc2-c2cccnc2)cc1` (centres undefined), for which the inhibition was -6.49% (inactive).

For `Cc1cccn2c(=O)c3cc(C(=O)NCC4CCCO4)c(=N)n(Cc4ccc(F)cc4)c3nc12` (centres undefined), the inhibition was 0.48% (inactive).

Turning to `C=C(C)C(=O)O[C@H]1C/C(C)=C\C(=O)/C=C(\C)[C@H](O)[C@@H]2OC(=O)C(=C)[C@@H]21`, the inhibition is 3.95% (inactive).

Consider `O=C(COc1ccc(/C=N/NS(=O)(=O)c2ccccc2)cc1)NCCc1ccccc1`, for which the inhibition was 5.85% (inactive).

As for `C=CCN1C=C2C(=O)C(C)(OC(=O)CCc3ccccc3)C(=O)C=C2C=C1c1ccc(C#N)cc1` (centres undefined), the inhibition was 26.4% (inactive).

Turning to `O=C(COC(=O)/C=C/c1nc2ccccc2s1)Nc1ccccc1Oc1ccccc1`, the inhibition is -1.24% (inactive).

On to `Cc1cc(S(=O)(=O)NCc2ccccn2)c(Cl)cc1Cl`, for which the inhibition was 4.73% (inactive).

Turning to `Cc1nn(-c2ccc([N+](=O)[O-])cc2)c(N)c1-c1ccccc1`, the inhibition was -20.3% (inactive).

With `CN(C(=O)COC(=O)c1cc(-c2ccco2)nc2ccccc12)C1CCS(=O)(=O)C1` (centres undefined), the inhibition is 38.9% (active).

Turning to `CC(C)OC(=O)CN1C(=O)C(=O)c2ccccc21`, the inhibition is 10.2% (inactive).

For `COC(=O)c1ccc(SCc2ccccc2)nc1`, the inhibition is 6.87% (inactive).

On to `O=C1c2ccccc2C(=O)N1c1cccc2ccccc12`, for which the inhibition was 4.16% (inactive).

Take `Cc1cc(N2C(=O)C(O)=C(C(=O)c3ccc(C)o3)C2c2ccc(OCc3ccccc3)cc2)no1` (centres undefined): the inhibition is 11.2% (inactive).

On to `CC(C)c1ccc(C2C(C(=O)c3ccco3)=C(O)C(=O)N2CC2CCCO2)cc1` (centres undefined), for which the inhibition is 1.85% (inactive).

Take `NC(=O)COC(=O)c1ccc2c(c1)C(=O)N(Cc1ccco1)C2=O`: the inhibition was 4.63% (inactive).

`CN1CCN(S(=O)(=O)c2cccc(C(=O)O)c2)CC1`: the inhibition is 6.51% (inactive).

On to `Cc1ccc(C(=O)N/N=C/c2cccc3ccccc23)cn1`, for which the inhibition was 0.59% (inactive).

Take `COc1cccc(C2Nc3cccc4cccc(c34)N2)c1`: the inhibition is 20.6% (inactive).

As for `O=C(Nc1ccccc1C(=O)NCCCn1ccnc1)c1ccc(Cl)cc1Cl`, the inhibition was 9.41% (inactive).

As to `O=C(CSc1nnc(SCc2ccc(Cl)cc2)s1)N/N=C/c1ccccc1Cl`, the inhibition was -6.66% (inactive).

`COCCNC(=O)C(c1ccc(C)cc1)N(C(=O)CCC(=O)Nc1ccccn1)c1cccc(C)c1` (centres undefined): the inhibition was 3.67% (inactive).

As for `COC1=C(N2CCOCC2)C(=O)c2ccccc2C1=O`, the inhibition is 1.64% (inactive).

With `Cc1c(C)c(C)c2[nH]c(=S)[nH]c2c1C`, the inhibition was -44% (inactive).

As to `CC1CCN(Cc2nc3c(c(=O)n(C)c(=O)n3C)n2CCc2ccccc2)CC1`, the inhibition is -4.09% (inactive).

For the molecule `CCCc1nc2scc(-c3ccc(C)cc3)c2c(=O)n1N`, the inhibition was 1.66% (inactive).

`COc1ccc(S(=O)(=O)N(C)CC(=O)NCCCN2CCOCC2)cc1Cl`: the inhibition was -0.96% (inactive).

For `CCN(c1ccc2c(c1)OCO2)S(=O)(=O)c1cc(Br)cc2c1N(C(=O)C1CC1)CC2`, the inhibition is 34% (active).

Consider `CCc1ccccc1NC(=O)NCCN1CCCCC1`, for which the inhibition was 5.44% (inactive).

Consider `O=C1c2ccccc2C(=O)c2c1cccc2N1CCN(CCO)CC1`, for which the inhibition is 60% (active).

Turning to `c1ccc(CSc2nnc(-c3ccco3)c(-c3ccco3)n2)cc1`, the inhibition was 33.4% (active).

As to `CCOC(=O)c1c(C)oc2cc(Sc3ccccc3)c(O)c(O)c12`, the inhibition was 39% (active).

Turning to `Cc1cccn2c(=O)c3cc(C#N)c(=NC(=O)c4cccnc4)n(CC4CCCO4)c3nc12` (centres undefined), the inhibition was 47.4% (active).

`COc1ccc(CCNC(=O)COC(=O)c2cc(=O)c3ccccc3o2)cc1`: the inhibition is -7.08% (inactive).

As to `COC(=O)[C@H]1[C@H]2C[C@H]3c4[nH]c5ccccc5c4CCN3C[C@@H]2CC[C@@H]1O`, the inhibition was 6.53% (inactive) and 60% (active).

On to `O=C(NC(=S)Nc1ccc(Cl)c(C(=O)O)c1)c1cncc(Br)c1`, for which the inhibition was -0.3% (inactive).

Regarding `COc1ccc(Nc2nc(-c3cccnc3)nc3ccccc23)cn1`, the inhibition is 118% (active).

On to `O=C1c2ccccc2C(=O)c2c1cccc2N1CCN(Cc2ccccc2)CC1`, for which the inhibition was 7.24% (inactive).

On to `COc1ccc(CNc2nnnn2C)cc1`, for which the inhibition was -1.64% (inactive).

As to `O=C(Nc1ccccc1N1CCCC1)c1ccc(F)c(S(=O)(=O)N2CCOCC2)c1`, the inhibition was 1.14% (inactive).

In the case of `CN1C(C)(C)CC(NC(=O)CCC(=O)NC2CC(C)(C)N(C)C(C)(C)C2)CC1(C)C`, the inhibition is 2.66% (inactive).

In the case of `COc1ccc(C2C3=C(CCCC3=O)N(CC(=O)O)C3=C2C(=O)CCC3)cc1`, the inhibition is 7.5% (inactive).
